Screening results as filed in PubChem BioAssay.
An excerpt weighted towards active compounds, which were near 6.6% of everything screened.
TGFb inhibitor = qHTS for Inhibitors of TGF-b; HepG2 CAGA-GFP TGF-b/SMAD3 reporter, GFP fluorescence, 18 h; TGF-beta stimulated, 500 pg/mL final; Potency, µM (series often up to 46.1 µM), for inactives: at the top dose activity, negative = inhibition, usual class: inhibitors; hit rate 1.2% among 410,000; further: on the % scale 0 is the no-effect control and ±100 the full control effect; nearly all actives have a fitted effect of over 65% in size
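Inhibition was scored as loss of TGF-beta-induced (500 pg/mL final, 18 hours, 37 degrees C) GFP in HEPG2 cells carrying a CAGA-GFP reporter, in DMEM with 1% FBS. Well GFP was summed per cell; Activity was normalised to unstimulated and stimulated DMSO wells, then concentration-response fitting.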
KB-3-1 tox = qHTS assay for MDR1-selective chemotherapeutics: Primary screen using the parental adenocarcinoma cell KB-3-1. KB-3-1 viability, CellTiter-Glo ATP luminescence, 72 h. Potency, µM (titrated, usually from 46.1 µM), hits mostly cytotoxic. hit rate 1.4% among 400,000. AID 1347075, 2019; further: on the % scale 0 is the no-effect control and ±100 the full control effect; nearly all actives have a fitted effect of over 60% in size
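Cytotoxicity in the drug-sensitive parental line KB-3-1 was scored as loss of CellTiter-Glo luminescence following 72 h incubation with compound. Values come from curve fitting of normalized concentration-response data.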
HepG2 viability = qHTS for Inhibitors of TGF-b: Cytotox Counterscreen | HepG2 CAGA-GFP viability, ATP luminescence, 18 h | Potency, µM (series often up to 46.1 µM), for inactives: top-dose activity change, negative = cytotoxicity, most hits filed as cytotoxic | hit rate 0.76% among 410,000
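CellTiter-Glo luminescence gave cytotoxicity after 18 hours at 37 degrees C. The cells were HepG2 CAGA-GFP in 1% FBS DMEM, stimulated with 500 pg/mL TGF-beta after compound addition. %Activity was normalised to no-cell wells (complete cell-killing) and DMSO (no toxicity), and curves were fitted and classified.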
HT1080 IDH1KD tx = qHTS for induction of synthetic lethality in tumor cells producing 2HG: qHTS for the HT-1080-IDH1KD cell line; hit rate 2% among 360,000; AID 686971, 2013; Potency, µM (highest dose often 46.1 µM), for the others: at the top dose activity, negative = toxicity, usual class: cytotoxic; HT-1080 IDH1 knockdown viability, ATP luminescence, 48 h;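 further: 0% = DMSO wells and -100% = cell-free medium wells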
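In this qHTS, HT-1080 cells depleted of IDH1 are exposed for 48 h at 37 °C to compound titrations. Toxicity is scored from CellTiter-Glo luminescence, with DMSO as full viability and medium alone as none.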
HT1080NT lethal = qHTS for induction of synthetic lethality in tumor cells producing 2HG: qHTS for the HT-1080-NT fibrosarcoma cell line; HT-1080-NT fibrosarcoma viability, CellTiter-Glo ATP luminescence, 48 h; Potency, µM (series often up to 46.1 µM), inactives show top-dose activity, negative = less viability, hits mostly cytotoxic; hit rate 1.6% among 360,000;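 further: NT is the 2HG producing partner of a matched IDH1 knockdown line; 0% = DMSO-treated cells and -100% = media-only wells without cells; nearly all actives have a fitted effect of over 55% in size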
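750 cells/well, RPMI + 5% FBS; 2 h settle, compound pin-transfer, 48 h at 37 degrees C. CellTiter-Glo 10 min RT, luminescence. Normalized to DMSO and media-only wells.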
KB-V1 cytotox = qHTS assay for MDR1-selective chemotherapeutics: Primary screen using the drug-selected MDR subline cells KB-V1; AID 1347076, 2019; hit rate 3.4% among 400,000; KB-V1 MDR cells viability, CellTiter-Glo, 72 h; Potency, µM (titrated, usually from 46.1 µM), actives largely listed as cytotoxic; further: on the % scale 0 is the no-effect control and ±100 the full control effect; nearly all actives have a fitted effect of over 60% in size
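Cytotoxicity via CellTiter-Glo luminescence after 72 h compound exposure at 37 degrees C. Cells: drug-selected KB-V1 line, DMEM phenol-red free plus 10% FBS. Compounds tested at multiple concentrations; normalized data fitted to concentration-effect curves.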
* marks the source's active call; other numbers are inactive results; i = inactive; ? = inconclusive; · = not tested or not shown; ! = not active in a repeat. The call rests on the fitted dose curve; in most records, active means well fitted curve in the direction sought with a large enough effect; inconclusive means small, poorly fitted or top-dose-only effect, or another doubt; inactive means no such curve, though single readings can be large; an effect the other way counts as inactive or inconclusive. Potency means the concentration at half of the fitted maximal effect.

SMILES	TGFb inhibitor	KB-3-1 tox	HepG2 viability	HT1080 IDH1KD tx	HT1080NT lethal	KB-V1 cytotox
O=C(Nc1nc2cc3c(cc2s1)OCO3)C1=COCCO1	-3%	6.5µM*	8.9µM*	18µM*	13µM*	i
CC(C)COc1ccc(C(=O)N2CCCCC2CCN2CCCCC2)cc1 (centres undefined)	2%	·	-5%	·	·	·
Cc1ccc(C2CC(=O)Nc3cc4c(cc32)OCCO4)cc1Br (centres undefined)	13µM*	?	-38%	·	·	i
Cc1ccsc1C(=O)Nc1ccc2c(c1)OCCO2	6%	?	-56%	-28%	-10%	21µM*
COc1ccc(-c2ccc(C(=O)Nc3cccc(F)c3)c3occc23)c(C)c1	-3%	i	-17%	?	?	i
COCCn1c(SCC(=O)c2c[nH]c3ccccc23)nnc1-c1ccncc1	19%	i	33%	0%	-7%	i
CCOc1ccccc1C(=O)N1CCN(c2cccc(Cl)c2)CC1	?	i	-21%	0.11µM*	0.25µM*	i
CCOc1ccc(C2c3c(-c4ccc(C)cc4)n[nH]c3C(=O)N2c2ccc(Cl)cc2)cc1 (centres undefined)	4.5µM*	?	13µM*	·	·	?
O=S(=O)(c1ccccc1)N1CCN(Cc2ccccc2)c2ccccc21	-35%	i	-70%	0%	-7%	18µM*
COc1ccc(N(Cc2cc3ccccc3[nH]c2=O)S(C)(=O)=O)cc1	3%	i	-8%	-10%	-1%	16µM*
O=c1c2oc3ccccc3c2n(Cc2ccccc2F)c(=O)n1Cc1ccc2c(c1)OCO2	-21%	·	-3%	·	·	·
Brc1csc(/C=N/Nc2nc3ccccc3s2)c1	-34%	i	-12%	-7%	-6%	i
CCOc1ccc(NS(=O)(=O)c2c(C)nc3sc(C)c(C)n3c2=O)cc1	-32%	i	-2%	·	·	?
OCC1OC(n2cnc3c(NCCc4ccccc4)ncnc32)C(O)C1O (centres undefined)	-17%	i	-42%	?	2.1µM*	?
Cn1nc(NC(=O)C(F)(F)F)c2ncc(-c3ccc(Cl)cc3)nc21	9%	?	-20%	-12%	-10%	i
O=C(CN1CCCN(Cc2ccccc2Cl)S1(=O)=O)NCc1ccccc1	-26%	?	0%	·	·	i
O=S(=O)(Nc1cc(Br)cc2cccnc12)c1cccc2ccccc12	?	·	-34%	·	·	·
O=C(NC(=S)NCc1ccc(F)cc1)c1ccccc1	6%	i	-1%	-1%	1%	21µM*
CCOc1ccc(C(=O)c2cn(Cc3ccc(OC)cc3)c3cc(OC)c(OC)cc3c2=O)cc1	?	i	-28%	·	·	i
NC(=O)c1cc([N+](=O)[O-])c(Cl)cc1NCc1ccccn1	-15%	i	3%	-3%	2%	i
O=C(N[C@@H]1C/C=C\C[C@@H](CC(=O)N(CCO)Cc2ccccc2)C(=O)NC[C@H](c2ccccc2)OC1=O)OCC1c2ccccc2-c2ccccc21	?	?	-60%	-21%	?	?
COc1ccccc1-c1nnc(SCC(=O)Nc2ccc(Cl)cc2Cl)o1	3%	i	0%	-7%	2%	i
CCN1C(C(=O)c2ccccc2)=C(OC(=O)COc2ccc(C)cc2)c2ccccc2S1(=O)=O	-26%	·	-4%	·	·	·
OC(C1=C/C(=C\c2ccncc2)c2ccccc21)c1ccncc1 (centres undefined)	?	?	-37%	·	·	16µM*
CC1(C)OC(=O)C2=C(C[C@@H](C3CCCCC3)O[C@H]2c2ccc(F)cc2)O1	?	i	-33%	-24%	-24%	i
